Source: PubChem BioAssay (National Center for Advancing Translational Sciences (NCATS))
TGFb inhibitor: inhibitors of TGF-b signaling; HepG2 CAGA-GFP TGF-b/SMAD3 reporter, GFP fluorescence, 18 h; TGF-beta stimulated, 500 pg/mL final; Potency, µM (titrated, usually from 46.1 µM), for the others: at the top dose activity, negative = inhibition, hits mostly inhibitors; hit rate 1.2% among 410,000; AID 588855; note: potency is the fitted concentration of half-maximal effect; % is set by controls: 0 for no effect and ±100 for the full control effect; nearly all actives have a fitted effect of over 65% in size
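Read-out: total well GFP (ex488/em500-530) summed from mean per-cell fluorescence. Cells: HEPG2 CAGA-GFP, 1% FBS DMEM, 18 h at 37 degrees C with 500 pg/mL final TGF-beta. Unstimulated wells served as the full-inhibition control; stimulated DMSO wells = 0%.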
TDP1 cell CPT: DT40-hTDP1 cell growth loss with CPT; AID 686979; hit rate 12% among 420,000; Potency, µM (series often up to 46.2 µM), for inactives: at the highest dose activity change, negative = growth inhibition, hits mostly inhibitors; chicken DT40 Tdp1-/-;hTDP1 cells + 20 nM CPT, ATP luminescence, 48 h; note: potency is the fitted concentration of half-maximal effect; % is set by controls: 0 for no effect and ±100 for the full control effect; nearly all actives have a fitted effect of over 55% in size
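Chicken DT40 Tdp1-/- cells stably complemented with human TDP1 were seeded at 400 cells/well in medium containing 20 nM camptothecin, exposed to pin-transferred compounds, and grown at 37 °C for at least 48 hr. Viability was read as ATP luminescence.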
HepG2 viability: kills HepG2 cells in TGF-b inhibitor counter-screen | Potency, µM (highest dose often 46.1 µM), inactives show at the top dose activity change, negative = cytotoxicity, most hits filed as cytotoxic | HepG2 CAGA-GFP viability, ATP luminescence, 18 h | AID 588856 | hit rate 0.76% among 410,000; note: potency is the fitted concentration of half-maximal effect
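CellTiter-Glo luminescence gave cytotoxicity after 18 hours at 37 degrees C. The cells were HepG2 CAGA-GFP in 1% FBS DMEM, stimulated with 500 pg/mL TGF-beta after compound addition. %Activity was normalised to no-cell wells (complete cell-killing) and DMSO (no toxicity), and curves were fitted and classified.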
TDP1 inh: inhibitors of human tyrosyl-DNA phosphodiesterase TDP1 | Q9NUW8 | recombinant TDP1, AlphaScreen DNA substrate cleavage | Potency, µM (highest dose often 130 µM), inactives show at the top dose activity change, negative = inhibition, actives largely listed as inhibitors | hit rate 0.28% among 350,000 | AID 485290; note: potency is the fitted concentration of half-maximal effect; % is set by controls: 0 for no effect and ±100 for the full control effect; nearly all actives have a fitted effect of over 40% in size
Target sequence (Q9NUW8 whole entry, looked up): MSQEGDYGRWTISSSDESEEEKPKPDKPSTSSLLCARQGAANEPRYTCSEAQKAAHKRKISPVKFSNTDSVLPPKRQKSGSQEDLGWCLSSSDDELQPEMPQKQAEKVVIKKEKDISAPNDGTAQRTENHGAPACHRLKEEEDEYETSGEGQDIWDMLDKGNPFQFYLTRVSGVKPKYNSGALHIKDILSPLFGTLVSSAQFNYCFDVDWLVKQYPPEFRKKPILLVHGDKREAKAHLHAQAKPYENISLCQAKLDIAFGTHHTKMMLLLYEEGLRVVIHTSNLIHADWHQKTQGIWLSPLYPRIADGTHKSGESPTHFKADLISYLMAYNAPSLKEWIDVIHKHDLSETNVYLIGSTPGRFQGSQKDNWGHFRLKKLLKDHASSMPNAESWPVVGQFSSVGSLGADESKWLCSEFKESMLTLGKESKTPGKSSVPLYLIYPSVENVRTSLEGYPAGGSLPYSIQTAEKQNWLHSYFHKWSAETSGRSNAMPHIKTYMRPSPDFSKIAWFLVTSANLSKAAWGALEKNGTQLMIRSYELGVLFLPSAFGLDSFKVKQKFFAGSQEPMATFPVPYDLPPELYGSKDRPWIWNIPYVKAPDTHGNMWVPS
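Steps: enzyme plus compound, 15 min RT; add biotin/phosphotyrosine-FITC oligonucleotide (15 nM final), react 5 min; add donor/acceptor beads (10 ug/ml final), 10 min; read AlphaScreen. Tdp1 at 1 nM final.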
IL1B secr inh: inhibitors of inflammasome signaling (IL-1 beta secretion); THP-1 LPS/ATP IL-1B secretion, AlphaLISA, 16 h; active compounds read low; activity change, % at 57.5 µM; hit rate 4.7% among 360,000; AID 743279; in the data active = activity change below about -50%; inconclusive = mostly about -30% to -49%; note: % is set by controls: 0 for no effect and ±100 for the full control effect
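Secreted IL-1B measured by AlphaLISA bead assay after 16 h compound exposure of THP-1 cells; compounds (final up to 57.5 uM) added 1 h before LPS (250 ng/mL) and ATP (1.25 mM) stimulation; lower signal means less secretion.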
DT40 TDP1 no CPT: qHTS for Inhibitors of human tyrosyl-DNA phosphodiesterase 1 (TDP1): qHTS in cells in absence of CPT. Potency, µM (top dose mostly 46.2 µM), for the others: top-dose activity change, negative = growth inhibition, actives largely listed as inhibitors. DT40 Tdp1-/- hTDP1 cells, no CPT, ATP luminescence, 48 h. hit rate 15% among 420,000; note: potency is the fitted concentration of half-maximal effect; % is set by controls: 0 for no effect and ±100 for the full control effect; nearly all actives have a fitted effect of over 55% in size
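No-CPT arm: Tdp1-/-;hTDP1 DT40 cells (400/well) plus compounds, incubated ≥48 hr at 37 °C. Readout CellTiter-Glo luminescence.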
* marks the source's active call; other numbers are inactive results; ? = inconclusive; / = not tested or not shown; [ ] = dose if it differs, or a comment. In the library only some 19% were active in any assay of this set; here they are far more common. Unless noted, calls come from the whole dose curve; as a rule, active = well fitted curve in the direction sought with a large enough effect; inconclusive = small, poorly fitted or top-dose-only effect, or another doubt; inactive = no such curve, though single readings can be large; an effect the other way counts as inactive or inconclusive.

SMILES	TGFb inhibitor	TDP1 cell CPT	HepG2 viability	TDP1 inh	IL1B secr inh	DT40 TDP1 no CPT
N#Cc1ccccc1COC(=O)c1cc(S(=O)(=O)N2CCOCC2)ccc1F	13%	8%	16%	/	?	1%
COc1ccc(NC(=O)c2c(NC(=O)CNCC(C)C)sc3c2CCC3)c(OC)c1	?	4.1µM*	-34%	4%	0	6.5µM*
Cc1nc(C)c2c(=O)cc(-c3ccccc3)[nH]c2n1	24%	4.5µM*	-16%	4%	42	5.6µM*
CCOC(=O)N/N=C1/C[C@@H](O)[C@@H](O)[C@@H]2[C@@H]3C(=O)N(Cc4ccccc4)C(=O)[C@H]3CC[C@@H]12	/	/	/	4%[21 µM]	/	/
Cc1ccc(C(=O)N/N=C/c2c(O)ccc3ccccc23)cn1	?	3.3µM*	4%	/	95	2.9µM*
COc1ccccc1N1CCN(C(=O)C2CCN(S(=O)(=O)c3cn(C)cn3)CC2)CC1	?	-2%	2%	9%	/	-15%
Cc1cc2oc(=O)cc(-c3ccccc3)c2c(C)c1-c1ccc(N(C)C)cc1	?	?	-23%	5%[56.1 µM]	13	?
COc1cc2nc(CCc3nc4cc(OC)c(OC)cc4[nH]3)[nH]c2cc1OC	-21%	5.6µM*	-10%	/	/	2µM*
N#CC(C#N)=C1C=CC=CN1/C(=C\c1ccccc1Cl)C(=O)c1ccccc1	3.2µM*	0.58µM*	7.1µM*	11%	-73*	1.2µM*
O=C(CCC(=O)N(CC(=O)NC1CCCC1)c1cccc(F)c1)Nc1nccs1	7%	-5%	19%	/	22	2%
CCCCn1c(SCC(=O)c2ccccc2)nc2ccsc2c1=O	?	?	-18%	3%	-59*	18µM*
CCc1ccccc1OCCOc1ccc(C)cc1OC	14%	?	2%	-14%	26	29µM*
CCCCNc1c(-c2ccc(OC)c(Sc3ccc(OC)cc3)c2)nc2cnccn12	?	?	-24%	6%	55	23µM*
COc1cc(/C=N/Nc2nc(Nc3ccccc3)nc(N3CCCCC3)n2)ccc1OCC(=O)O	8%	?	1%	6%	6	?
Cc1ccc(NC(=O)Cn2nc(-c3ccc(F)cc3)c3cnc4ccc(C)cc4c32)cc1	30%	-15%	4%	10%	/	-1%
O=C(CSc1nnc(NC(=O)c2ccc(F)cc2F)s1)NC1CCCC1	-1%	-6%	-19%	/	5	-11%
O=C(NCc1ccncc1)c1cccc(S(=O)(=O)NCc2ccccc2)c1	-3%	-4%	4%	2%	18	0%
Cc1ccc(-c2nnn(CC(=O)NC(=O)NC3CCCCC3)n2)cc1	?	?	-29%	-7%	?	?
Cc1ccc(S(=O)(=O)/N=C(/Nc2c(C)cccc2C)c2ccccc2)cc1	11%	-69%	-15%	0%	-6	1.6µM*
CSCCC(NC(=O)c1ccccc1Br)C(=O)N1CCN(C/C=C/c2ccccc2)CC1 (centres undefined)	?	2.6µM*	-20%	/	-12	?
CC(=O)Nc1ccc(OCCOc2ccc(/C=C3/C(=N)N4C=CSC4=NC3=O)cc2)cc1	1%	21µM*	5%	-5%	54	10µM*
Cc1ccc(CNC(=O)C2CCN(S(=O)(=O)Cc3ccccc3)CC2)cc1	0%	-5%	7%	6%	/	-7%
CCc1nc2c(OCc3cccc(Cl)c3)cccn2c1N(C)C(=O)c1ccc(OC)cc1	?	?	-30%	/	0	16µM*
O=c1cc(-c2ccc(Cl)cc2)oc(=O)[nH]1	-5%	7%	3%	-1%	36	-1%
C=CCn1c(SCC(=O)c2ccc(O)c(O)c2)nnc1-c1cccnc1	5%	-16%	-4%	-8%	28	7%
SMILES	TGFb inhibitor	TDP1 cell CPT	HepG2 viability	TDP1 inh	IL1B secr inh	DT40 TDP1 no CPT
COc1cc(CN2CC(=O)N(c3cccc(Cl)c3C)C2=S)cc(OC)c1OC	-19%	23µM*	-22%	/	-5	?
CC(=O)c1c(C)[nH]c(C(=O)OCC(=O)c2ccc(Br)cc2)c1C	-3%	?	-6%	/	23	18µM*
O=C(NCc1cccc(Cl)c1)C1CCC(=O)N(CCCN2CCCC2=O)C1 (centres undefined)	-8%	7%	-20%	3%[56.1 µM]	11	5%
O=C(Nc1ccc2c(c1)OCO2)c1cccc2c1C(=O)N(Cc1cccnc1)C2	-16%	?	-31%	/	?	?
COc1cccc(-n2cc(C(=O)NCc3ccc(C)cc3)c3ccccc3c2=O)c1	-6%	15µM*	-9%	5%	/	?
O=C(/C(=N/O)c1ccccc1)c1ccccc1	2%	-4%	-3%	/	-5	0%
CCN1C(=O)c2cccc3c(S(=O)(=O)N(C(=O)c4cccnc4)c4ccc(OC)cc4)ccc1c23	?	?	-31%	-3%	39	12µM*
CCOc1ccccc1OCC(=O)Nc1cc(S(=O)(=O)N2CCCCC2)ccc1OC	1%	?	8%	5%	13	?
Cc1cccc(C(=O)N/N=C2\CS(=O)(=O)N(C)c3ccsc32)c1	-2%	21µM*	-6%	7%	22	13µM*
Cc1noc(C)c1C(=O)OCC(=O)c1c[nH]c2ccccc12	-3%	13%	-20%	10%	4	-26%
Cc1cc(C)cc(NC(=O)c2cc(S(=O)(=O)N3CCOCC3)cn2C)c1	0%	8%	-3%	4%	/	-12%
Nc1nonc1N/N=C\c1ccccc1	9%	4%	4%	/	0	-23%
Cc1ccccc1C(=O)Nc1cccc(NC(=O)Cn2cnc3c(=O)n(C)c(=O)n(C)c32)c1	-21%	10µM*	-5%	7%	47	8.2µM*
S=c1[nH]nc(-c2ccccn2)n1/N=C/c1ccc(Cl)c(Cl)c1	-25%	-17%	-16%	8%	/	-20%
COc1ccc(NS(=O)(=O)c2ccc(-c3cnc(C4CC4)o3)cc2)cc1Cl	?	0.65µM*	-91%	4%	/	1.5µM*
NC(=O)CC(NC(=O)c1ccc(Br)cc1)c1ccc(N2CCN(c3ccccc3)CC2)c([N+](=O)[O-])c1 (centres undefined)	?	?	-17%	/	-29	?
